The list is not random: actives were taken first. Their share in the collection is about 1.5%.
Polio RdRp inh: poliovirus RNA polymerase inhibition | poliovirus polymerase elongation, fluorescence polarization; stronger effect = lower value | % elongation, % (compound at 16.7 µg/mL) | 150,000 tested, 0.66% active | AID 588519; in the data active = % elongation below about 90%
Mtb MenB inh: inhibitors of Mycobacterium tuberculosis MenB enzyme. P9WNP5. MenB enzyme assay, absorbance read-out. inhibition, % (test concentration not listed). 100,000 tested, 0.43% active; in the data active = inhibition above about 21%, passing the limit was not always enough
Mtb MbtI inh: MbtI salicylate synthase inhibition. P9WFX0. purified MbtI enzyme, fluorescence intensity read-out. inhibition, % (no concentration beside the values). 100,000 tested, 0.89% active; in the data active = inhibition mostly above about 56%, no sharp cut-off; inactive = mostly below about 77%
Target sequence (P9WFX0 whole entry, looked up): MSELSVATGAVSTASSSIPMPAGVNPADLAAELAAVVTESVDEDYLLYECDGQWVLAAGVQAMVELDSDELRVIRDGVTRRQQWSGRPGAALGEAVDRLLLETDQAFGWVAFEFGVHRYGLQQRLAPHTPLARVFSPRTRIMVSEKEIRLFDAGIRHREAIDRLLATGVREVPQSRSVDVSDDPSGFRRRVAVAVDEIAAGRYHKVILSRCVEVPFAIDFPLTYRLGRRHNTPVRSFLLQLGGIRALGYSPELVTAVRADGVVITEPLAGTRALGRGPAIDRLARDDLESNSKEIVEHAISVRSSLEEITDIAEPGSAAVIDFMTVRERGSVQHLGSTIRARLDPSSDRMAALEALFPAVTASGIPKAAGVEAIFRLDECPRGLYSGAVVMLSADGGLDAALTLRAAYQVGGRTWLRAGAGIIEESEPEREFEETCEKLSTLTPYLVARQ
AID504770: E. coli YBA685 growth inhibition, screen for V. cholerae RctB inhibitors. E. coli YBA685 rctB-dependent plasmid, OD600 growth, 3 h; stronger effect = lower value. z-score (test concentration not listed). 130,000 tested, 0.27% active; in the data active = z-score below about -2, passing the limit was not always enough
Numbers without * were called inactive; i = inactive; x = no result given.

SMILES | Polio RdRp inh | Mtb MenB inh | Mtb MbtI inh | AID504770
Cc1ccc(NCCCCO)c(C)c1 | 100.0 | 22.2 | 4.6 | -0.2
CCN(CC)C(=O)c1sc(NC(=S)Nn2cnnc2)c(C(=O)OC)c1C | 98.0 | 5.3 | 54.8* | 1.45
N=C(N)c1cccc(NC(=O)Nc2cccc(C(=N)N)c2)c1 | 88.0* | -45.6 | x | 1.35
O=C(O)c1ccc2c(c1)CCCN2 | x | x | x | 0.75
CCCc1n[nH]c(=S)s1 | 87.0* | -5.1 | 89.0* | -0.3
Nc1nonc1C(=O)NN=c1c(=O)c2ccccc2c1=O | 47.0* | i | -26.4 | -0.8
CN(C)C(CNCc1ccc(-n2cnc3ccccc32)cc1)c1ccco1 (centres undefined) | 101.0 | 32.2* | 4.8 | 1.3
CCc1nc(SCc2ccccc2)[nH]c(=O)c1C | 102.0 | 0.0 | 83.2* | -0.3
CCN1CCN(S(=O)(=O)c2ccc(Cl)c(C(=O)NCCc3ccc4c(c3)OCCO4)c2)CC1 | 111.0 | -2.6 | -9.8 | -0.2
O=c1c2c(F)c(F)c(F)c(F)c2on2c3c(cc12)CCCC3 | 87.0* | -9.8 | -12.4 | 0.35
N#Cc1cc2c(nc1SCC(=O)N1CCCCC1)CCCC2 | 100.0 | -6.4 | -36.1 | -0.05
CCC(=O)Nc1nc2ccccc2s1 | x | x | 7.8 | -0.05
CCNC(=O)CSc1nnc(-c2cc(OC)c(OC)c(OC)c2)o1 | 105.0 | -0.5 | 0.1 | -6.1*
OCCNc1ccc(Cl)cc1 | 104.0 | 1.0 | -4.9 | 0
COc1ccc(CCNc2nc(C)nc3c2nnn3Cc2ccccc2)cc1OC | 100.0 | 38.8* | -3.2 | -0.1
Cc1ccc2c(CC(=O)NCc3ccccc3)coc2c1C | 1.0* | x | x | x
O=C(c1ccc(Cl)cc1)N1CCc2ccccc2C1 | x | x | x | 0
Cc1ccc(C)n1-c1ccc(C(=O)NCC(=O)O)cc1 | 69.0* | -12.5 | 7.9 | -0.6
Cc1nc(-c2c[nH]c3ccccc23)c(C)s1 | 73.0* | -15.1 | x | -1.05
Cn1ncc(C(C#N)c2nc3ccccc3s2)c(Cl)c1=O (centres undefined) | 140.0 | -265.6 | 57.3* | -0.75
COc1ccc(C2C(=O)c3ccccc3C2=O)cc1 | 100.0 | 4.9 | 2.8 | -0.5
Cc1csc(=Nc2ccccc2F)n1/N=C/c1ccncc1 | 83.0* | -22.0 | 0.6 | -0.3
Cc1ccc2nc(SCC(=O)N3CCCCC3)c(C#N)cc2c1 | 102.0 | 41.0* | 0.1 | 1.05
O=c1c2c([nH]c3ccccc13)CCCCC2 | 100.0 | 34.8* | 19.6 | -0.55
CN(C)S(=O)(=O)c1ccc2c(c1)oc(=O)n2C | 105.0 | 27.3* | 4.7 | 1.6
SMILES | Polio RdRp inh | Mtb MenB inh | Mtb MbtI inh | AID504770
Cc1[nH]n(-c2nc3ccccc3[nH]2)c(=O)c1C1OC(=O)c2ccccc21 (centres undefined) | 62.0* | -21.3 | 99.6* | -0.65
N#Cc1c(-c2ccc(Cl)cc2Cl)c(C#N)c(=O)n(N)c1N | 98.0 | -52.1 | -74.9 | -0.55
CCCn1c(=O)[nH][nH]c1=S | 100.0 | 3.4 | 87.8* | -0.15
O=C1C=CC(=O)C(Sc2nnnn2-c2ccccc2)=C1 | 99.0 | -2.5 | 101.8* | -0.7
CCCCCOc1ccc(NC(=O)Cn2c(-c3cncs3)nc3ccccc32)cc1 | 89.0* | x | x | x
Cc1cc(N)cc2[nH]c(-c3ccc(N)cc3)nc12 | 66.0* | -6.8 | x | 0.8
COc1ccccc1CC(=O)Nc1cccc(NC(C)=O)c1 | 99.0 | -1.4 | x | -0.9
CCc1cc(=O)[nH]c(N2CCCCC2)n1 | 101.0 | 5.4 | 1.8 | -0.3
CCN(CC)C(=O)c1sc(NC(=S)N(C)Cc2cn(CC)nc2C)c(C(=O)OC)c1C | 100.0 | -9.8 | 10.9 | 2.1
N#Cc1cc2c(nc1SCC(=O)O)CCC2 | 108.0 | 5.8 | x | -2.4*
CC(OC(=O)c1cccn1C)C(=O)Nc1ccc(Cl)cc1 (centres undefined) | 113.0 | -14.2 | -3.5 | 0.15
CCN(Cc1ccccc1)C(c1ccccn1)c1nnnn1C1CCCCC1 (centres undefined) | 102.0 | 34.3* | 4.8 | 0.45
COc1cc(CCC(=O)NCc2ccccc2)cc(OC)c1OC | 102.0 | -8.3 | -8.8 | -0.4
O=C(Cn1cc(SCc2ccc(C(F)(F)F)cc2)c2ccccc21)N1CCCCC1 | 44.0* | x | x | x
CCCCC(CC)C(=O)Nc1nnc(C(C)C)s1 (centres undefined) | 99.0 | 0.6 | 70.0* | -0.25
Cc1cccc(NC(=O)c2nc(S(C)(=O)=O)ncc2Cl)c1 | 103.0 | x | x | x
Cc1cc2c(cc1C)C(=O)C(N1CCOCC1)=C(c1ccccc1)C2=O | 102.0 | 8.2 | 53.9* | 0
CCc1nc2c(cnn2-c2ccccc2)c(=O)n1-c1ccc(C)cc1 | 103.0 | -26.9 | -13.9 | -0.3
C/C(=N\NC(N)=S)c1ccc(O)cc1 | 104.0 | -23.7 | 31.9 | -1.25
CC(C)CC(C(=O)O)N1C(=O)/C(=C\c2cccn2C)SC1=S (centres undefined) | 116.0 | -209.9 | 22.6 | 0.85
Cc1ccc(S(=O)(=O)N2CCn3c(nc4ccccc43)C2)cc1 | x | x | x | -0.3
Cc1ccc(CN2CC34C=CC(O3)C(C(=O)O)C4C2=O)cc1 (centres undefined) | 101.0 | -13.6 | -12.6 | 0.15
CCN(CC)C(=S)SSC(=S)N(CC)CC | 99.0 | 2.6 | 98.5* | -1.05
Cn1c(Sc2cccs2)nc(C#N)c1C#N | x | x | x | -0.8
N#C/C(=C\C=C\c1ccco1)C(N)=S | 84.0* | -57.5 | 68.2 | 1.25
SMILES | Polio RdRp inh | Mtb MenB inh | Mtb MbtI inh | AID504770
N#CC1=C(SCc2ccccc2)SC(c2ccc(C(=O)O)cc2)NC1=O (centres undefined) | 86.0* | 25.1 | 8.7 | 0.2
N#CCCn1nc(-c2ccccc2)cc1Nc1ccccc1N | 108.0 | -9.8 | -6.2 | 0.6
CCO/C=C1/C(=O)N(c2ccc(Cl)cn2)C(=O)c2ccccc21 | 85.0* | -16.7 | 91.5 | -0.15
Clc1ccc2c(c1)CCN2 | 100.0 | 36.3* | 27.1 | -2.15
Cc1ccc2oc(=O)c3cnn(CC(=O)Nc4ccccc4C)c3c2c1 | x | x | x | 0.3
O=C(NCCc1ccccc1)C1CCCN(S(=O)(=O)c2ccc3[nH]c(=O)oc3c2)C1 (centres undefined) | 101.0 | -23.9 | 1.4 | 0
CCc1cc(Br)ccc1NC(C)=O | x | x | x | -2.65*
Cc1ccc(-c2csc3nnc(SCC(N)=O)n23)cc1 | 102.0 | 37.2* | 4.0 | 1.1
CC(=O)N1C(C(=O)O)Cc2c([nH]c3ccccc23)C1(C)C (centres undefined) | 105.0 | -4.1 | x | 0
N#Cc1c(N)cc(N)nc1SCc1ccc(Cl)c(Cl)c1 | 101.0 | -16.9 | -5.4 | 0.3
Nc1c2ccccc2nc2ccccc12 (tested in a mixture with another compound) | 100.0 | -3.6 | i | 0.1
C=CCC1Cc2ccccc2C(CC=C)N1 (centres undefined) | 100.0 | 39.3* | -3.1 | -0.1
Cc1cc(SCCOc2ccc(Cl)cc2Cl)nc(N)n1 | 106.0 | -26.7 | x | -0.5
CCc1nnsc1C(=O)Nc1ccc(S(=O)(=O)N2CCOCC2)cc1 | 102.0 | -27.9 | 0.1 | 0.25
O=C1CN(/N=C/c2ccc([N+](=O)[O-])o2)C(=O)N1 | 99.0 | -6.0 | 12.2 | -2.3*
N#CSc1ccc(NCCO)cc1C(F)(F)F | 103.0 | -30.8 | 57.8* | -0.2
CC12CCC(=O)N1C(C(=O)O)Cc1c2[nH]c2ccccc12 (centres undefined) | 85.0* | -18.4 | -5.4 | -0.45
O=C(O)c1nccnc1C(=O)Nc1ccc(N2CCOCC2)cc1 | 101.0 | -10.2 | 5.3 | 1.45
